Measurements published in the supplement of paper PMC10849652.
Of roughly 8,800 targets only a part is listed; those with a hit were picked by preference. About 0.5% of all pairs of compound and target were hits.

Tests used:
Experiment in all cases: log2 fold change, soluble protein after heating vs DMSO (PISA); higher = thermal stabilisation; K562 lysate, 10 uM; active = over 0.2 and 3.5 SD of the protein, either way, in both replicates (recomputed)
erlotinib = compound: C#Cc1cccc(Nc2ncnc3cc(OCCOC)c(OCCOC)cc23)c1 [erlotinib]
Outline: (§1)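 K562 pellets were dounce-homogenised in PBS pH 7.4 containing 1 mM MgCl2, and the crude extract, at 1 mg/mL protein, was exposed to 10 μM compound for 30 min. Aliquots were heated for 3 min across 48°C-58°C, pooled, brought to 0.5% NP-40 at 4°C and spun at 21,000xg for 90 min, with the supernatant taken as soluble protein. TMTpro 16plex LC-MS/MS with equalised channel sums quantified that protein. Values are log-two fold changes in thermal stability relative to solvent controls, taken from duplicates.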

[1] = compound: C/C(=N\NC(=O)C1=CC(=CC=C1)S(=O)(=O)N2CCOCC2)/C3=C(C=CC(=C3)Cl)O
Outline: as §1

[2] = compound: C1=CC(=CC=C1C2=NC3=C(N2)C=C(C=C3)C(=O)N)OC4=CC=C(C=C4)Cl
Outline: as §1

[3] = compound: C1=CC2=C(C=CC(=C2)/C=C\3/C(=O)NC(=NCC4=CC=CS4)S3)N=C1
Outline: as §1

[4] = compound: C1=CC2=NC=CN=C2C=C1/C=C/3\C(=O)NC(=O)S3
Outline: as §1

[5] = compound: C1=CC=C(C=C1)C2=NC(=C(N2)C3=CC=NC=C3)C4=CC(=C(C=C4)Cl)O
Outline: as §1

[6] = compound: C1=CC=C2C(=C1)C3=NNC4=CC=CC(=C43)C2=O
Outline: as §1

[7] = compound: C1CCN(C1)C(=O)NC2=CC=CC(=C2)NC3=NC=C(C(=N3)NCCC4=CN=CN4)Br
Outline: as §1

[8] = compound: C1CN(CCC1(CC2=CC=C(C=C2)Cl)N)C3=NC=NC4=C3C=CN4
Outline: as §1

IRAK-1-4 Inhibitor I = compound: C1COCCN1CCN2C3=CC=CC=C3N=C2NC(=O)C4=CC(=CC=C4)[N+](=O)[O-] [IRAK-1-4 Inhibitor I]
Outline: as §1

Measured: log2 fold change

TBK1 (UniProt Q9UHD2)
Chain of UniProt Q9UHD2 (Q9UHD2 whole entry, looked up): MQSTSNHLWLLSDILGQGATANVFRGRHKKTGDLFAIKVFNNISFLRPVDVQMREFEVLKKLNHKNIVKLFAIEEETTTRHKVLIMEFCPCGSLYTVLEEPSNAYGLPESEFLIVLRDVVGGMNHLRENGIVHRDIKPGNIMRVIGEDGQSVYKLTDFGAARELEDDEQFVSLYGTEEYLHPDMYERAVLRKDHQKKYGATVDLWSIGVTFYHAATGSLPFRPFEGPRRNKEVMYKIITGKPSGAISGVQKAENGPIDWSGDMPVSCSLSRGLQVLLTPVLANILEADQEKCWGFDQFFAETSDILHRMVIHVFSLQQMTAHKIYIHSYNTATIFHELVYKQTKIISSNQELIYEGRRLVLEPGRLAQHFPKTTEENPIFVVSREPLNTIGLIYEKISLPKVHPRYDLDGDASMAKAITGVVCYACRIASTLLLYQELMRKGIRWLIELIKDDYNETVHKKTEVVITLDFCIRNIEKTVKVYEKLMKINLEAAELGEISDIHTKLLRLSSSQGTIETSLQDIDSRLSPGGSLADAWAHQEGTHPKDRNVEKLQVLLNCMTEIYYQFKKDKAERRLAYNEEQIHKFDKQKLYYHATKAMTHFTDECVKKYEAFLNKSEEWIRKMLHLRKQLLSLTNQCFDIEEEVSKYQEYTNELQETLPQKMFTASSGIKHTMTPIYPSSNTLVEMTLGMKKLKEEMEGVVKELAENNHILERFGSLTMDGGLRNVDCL
inactive: erlotinib -0.005 | [1] -0.066 | [2] -0.03 | [3] 0.006 | [4] -0.067 | [5] 0.023 | [6] 0.238 | [7] 0.214 | [8] -0.047 | IRAK-1-4 Inhibitor I 0.082

TTC5 (UniProt Q8N0Z6)
Chain of UniProt Q8N0Z6 (Q8N0Z6 whole entry, looked up): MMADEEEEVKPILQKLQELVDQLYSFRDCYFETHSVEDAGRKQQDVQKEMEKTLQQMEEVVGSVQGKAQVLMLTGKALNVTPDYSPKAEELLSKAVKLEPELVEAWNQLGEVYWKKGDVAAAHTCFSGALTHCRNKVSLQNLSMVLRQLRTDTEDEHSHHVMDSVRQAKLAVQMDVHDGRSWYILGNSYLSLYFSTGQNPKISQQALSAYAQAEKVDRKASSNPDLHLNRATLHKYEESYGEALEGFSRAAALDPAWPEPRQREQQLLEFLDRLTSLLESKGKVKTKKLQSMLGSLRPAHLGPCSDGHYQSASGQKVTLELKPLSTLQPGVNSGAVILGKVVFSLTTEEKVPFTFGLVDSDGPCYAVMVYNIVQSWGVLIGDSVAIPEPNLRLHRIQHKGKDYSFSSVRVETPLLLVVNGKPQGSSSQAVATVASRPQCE
inactive: erlotinib -0.015 | [1] -0.089 | [2] -0.014 | [3] -0.034 | [4] 0.041 | [5] 0.022 | [6] 0.016 | [7] 0.017 | [8] 0.033 | IRAK-1-4 Inhibitor I -0.008

TMEM97 (UniProt Q5BJF2)
inactive: erlotinib 0.01 | [1] 0.043 | [2] 0.036 | [3] 0.007 | [4] 0.019 | [5] 0 | [6] 0.002 | [7] -0.033 | [8] 0.018 | IRAK-1-4 Inhibitor I 0.091

THOC5 (UniProt Q13769)
inactive: erlotinib 0.013 | [1] -0.105 | [2] 0.036 | [3] -0.035 | [4] 0.008 | [5] -0.001 | [6] -0.016 | [7] 0.005 | [8] 0.001 | IRAK-1-4 Inhibitor I -0.012

TRIM11 (UniProt Q96F44)
Chain of UniProt Q96F44 (Q96F44 whole entry, looked up): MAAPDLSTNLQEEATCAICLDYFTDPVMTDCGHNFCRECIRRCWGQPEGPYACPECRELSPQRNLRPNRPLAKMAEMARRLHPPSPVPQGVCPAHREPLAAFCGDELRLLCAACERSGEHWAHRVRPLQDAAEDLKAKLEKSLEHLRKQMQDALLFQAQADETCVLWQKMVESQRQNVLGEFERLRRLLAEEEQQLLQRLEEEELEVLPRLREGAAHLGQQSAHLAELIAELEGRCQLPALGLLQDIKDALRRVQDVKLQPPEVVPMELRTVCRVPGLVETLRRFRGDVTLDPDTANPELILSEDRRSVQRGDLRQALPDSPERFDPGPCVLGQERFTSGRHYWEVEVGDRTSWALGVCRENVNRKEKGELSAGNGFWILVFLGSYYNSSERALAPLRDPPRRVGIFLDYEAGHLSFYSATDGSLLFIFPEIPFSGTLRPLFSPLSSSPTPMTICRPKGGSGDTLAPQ
inactive: erlotinib 0.005 | [1] -0.012 | [2] -0.008 | [3] -0.002 | [4] 0.012 | [5] -0.018 | [6] -0.032 | [7] -0.046 | [8] 0.002 | IRAK-1-4 Inhibitor I 0.043

UBR1 (UniProt Q8IWV7)
inactive: erlotinib 0.01 | [1] 0.058 | [2] -0.055 | [3] -0.002 | [4] 0.026 | [5] 0.015 | [6] -0.016 | [7] -0.047 | [8] 0.008 | IRAK-1-4 Inhibitor I 0.002

TUBB (UniProt P07437)
Chain of UniProt P07437 (P07437 whole entry, looked up): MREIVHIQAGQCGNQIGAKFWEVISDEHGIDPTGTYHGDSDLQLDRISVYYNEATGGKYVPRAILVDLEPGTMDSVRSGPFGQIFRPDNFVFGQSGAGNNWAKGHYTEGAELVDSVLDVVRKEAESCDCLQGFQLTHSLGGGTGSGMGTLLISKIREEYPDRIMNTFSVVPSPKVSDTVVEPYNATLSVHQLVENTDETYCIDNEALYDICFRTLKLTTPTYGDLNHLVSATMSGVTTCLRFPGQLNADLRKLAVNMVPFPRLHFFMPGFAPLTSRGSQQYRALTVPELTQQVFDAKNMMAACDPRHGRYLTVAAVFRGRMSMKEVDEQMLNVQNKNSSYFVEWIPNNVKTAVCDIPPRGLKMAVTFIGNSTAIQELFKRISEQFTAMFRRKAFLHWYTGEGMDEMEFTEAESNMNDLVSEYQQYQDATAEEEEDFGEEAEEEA
inactive: erlotinib 0.029 | [1] -0.017 | [2] 0.014 | [3] -0.006 | [4] 0.008 | [5] 0.008 | [6] -0.03 | [7] 0.006 | [8] 0.043 | IRAK-1-4 Inhibitor I 0.027

TRNAU1AP (UniProt Q9NX07)
Chain of UniProt Q9NX07 (Q9NX07 whole entry, looked up): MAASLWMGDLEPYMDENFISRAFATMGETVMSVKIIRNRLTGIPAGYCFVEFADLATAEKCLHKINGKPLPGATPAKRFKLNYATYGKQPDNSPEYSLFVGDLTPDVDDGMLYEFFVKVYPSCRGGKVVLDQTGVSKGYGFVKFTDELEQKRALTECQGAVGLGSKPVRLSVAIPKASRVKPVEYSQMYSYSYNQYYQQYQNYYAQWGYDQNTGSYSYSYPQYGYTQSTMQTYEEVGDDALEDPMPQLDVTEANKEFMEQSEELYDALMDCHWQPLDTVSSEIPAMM
inactive: erlotinib 0.019 | [1] 0.083 | [2] -0.037 | [3] 0.114 | [4] 0.038 | [5] -0.028 | [6] -0.31 | [7] -0.071 | [8] 0.015 | IRAK-1-4 Inhibitor I -0.005

TMEM87B (UniProt Q96K49)
Chain of UniProt Q96K49 (Q96K49 whole entry, looked up): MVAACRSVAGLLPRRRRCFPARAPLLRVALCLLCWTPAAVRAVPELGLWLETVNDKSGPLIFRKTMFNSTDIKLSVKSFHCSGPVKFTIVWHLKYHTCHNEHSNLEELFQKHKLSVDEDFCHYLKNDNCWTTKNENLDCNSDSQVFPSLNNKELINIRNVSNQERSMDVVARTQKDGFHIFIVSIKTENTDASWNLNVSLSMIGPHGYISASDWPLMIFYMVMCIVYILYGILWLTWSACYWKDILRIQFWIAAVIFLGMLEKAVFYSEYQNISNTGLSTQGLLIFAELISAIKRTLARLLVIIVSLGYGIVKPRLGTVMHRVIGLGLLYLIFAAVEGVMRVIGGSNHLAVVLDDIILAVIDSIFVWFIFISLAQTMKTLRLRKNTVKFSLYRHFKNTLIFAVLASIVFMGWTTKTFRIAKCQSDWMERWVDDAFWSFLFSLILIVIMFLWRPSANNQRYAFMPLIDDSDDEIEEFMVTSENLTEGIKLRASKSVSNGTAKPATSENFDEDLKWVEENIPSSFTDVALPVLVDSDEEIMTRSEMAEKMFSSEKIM
inactive: erlotinib -0.016 | [1] 0.103 | [2] 0.093 | [3] -0.003 | [4] 0.117 | [5] 0.03 | [6] -0.019 | [7] 0.006 | [8] -0.008 | IRAK-1-4 Inhibitor I -0.045

TRIM23 (UniProt P36406)
inactive: erlotinib -0.044 | [1] -0.022 | [2] 0.037 | [3] 0.014 | [4] 0.034 | [5] 0.493 | [6] -0.011 | [7] -0.017 | [8] 0.105 | IRAK-1-4 Inhibitor I 0.183

UBXN2B (UniProt Q14CS0)
inactive: erlotinib -0.008 | [1] -0.079 | [2] 0.073 | [3] -0.045 | [4] -0.01 | [5] -0.062 | [6] 0.149 | [7] -0.04 | [8] -0.046 | IRAK-1-4 Inhibitor I -0.028

TPM1 isoform 4 (UniProt P09493)
inactive: erlotinib -0.126 | [1] -0.004 | [2] 0.005 | [3] 0.018 | [4] 0.114 | [5] -0.026 | [6] -0.015 | [7] 0.014 | [8] -0.052 | IRAK-1-4 Inhibitor I -0.009

TTI1 (UniProt O43156)
inactive: erlotinib -0.017 | [1] 0.033 | [2] -0.049 | [3] 0.003 | [4] -0.012 | [5] -0.02 | [6] -0.003 | [7] -0.032 | [8] -0.037 | IRAK-1-4 Inhibitor I 0.015

TK1 (UniProt K7ERV3)
inactive: erlotinib 0.01 | [1] -0.061 | [2] 0.078 | [3] -0.047 | [4] -0.114 | [5] 0.048 | [6] 0.036 | [7] 0.017 | [8] 0.222 | IRAK-1-4 Inhibitor I 0.04

TUBB4A (UniProt M0QYM7)
inactive: erlotinib -0.017 | [1] -0.063 | [2] 0.071 | [3] -0.015 | [4] -0.322 | [5] 0.044 | [6] -0.097 | [7] -0.038 | [8] -0.027 | IRAK-1-4 Inhibitor I 0.025

TUBB6 (UniProt Q9BUF5)
inactive: erlotinib 0.039 | [1] 0.051 | [2] -0.002 | [3] 0.017 | [4] 0 | [5] 0.005 | [6] 0.009 | [7] -0.013 | [8] 0.057 | IRAK-1-4 Inhibitor I -0.003

TGFBRAP1 (UniProt Q8WUH2)
Chain of UniProt Q8WUH2 (Q8WUH2 whole entry, looked up): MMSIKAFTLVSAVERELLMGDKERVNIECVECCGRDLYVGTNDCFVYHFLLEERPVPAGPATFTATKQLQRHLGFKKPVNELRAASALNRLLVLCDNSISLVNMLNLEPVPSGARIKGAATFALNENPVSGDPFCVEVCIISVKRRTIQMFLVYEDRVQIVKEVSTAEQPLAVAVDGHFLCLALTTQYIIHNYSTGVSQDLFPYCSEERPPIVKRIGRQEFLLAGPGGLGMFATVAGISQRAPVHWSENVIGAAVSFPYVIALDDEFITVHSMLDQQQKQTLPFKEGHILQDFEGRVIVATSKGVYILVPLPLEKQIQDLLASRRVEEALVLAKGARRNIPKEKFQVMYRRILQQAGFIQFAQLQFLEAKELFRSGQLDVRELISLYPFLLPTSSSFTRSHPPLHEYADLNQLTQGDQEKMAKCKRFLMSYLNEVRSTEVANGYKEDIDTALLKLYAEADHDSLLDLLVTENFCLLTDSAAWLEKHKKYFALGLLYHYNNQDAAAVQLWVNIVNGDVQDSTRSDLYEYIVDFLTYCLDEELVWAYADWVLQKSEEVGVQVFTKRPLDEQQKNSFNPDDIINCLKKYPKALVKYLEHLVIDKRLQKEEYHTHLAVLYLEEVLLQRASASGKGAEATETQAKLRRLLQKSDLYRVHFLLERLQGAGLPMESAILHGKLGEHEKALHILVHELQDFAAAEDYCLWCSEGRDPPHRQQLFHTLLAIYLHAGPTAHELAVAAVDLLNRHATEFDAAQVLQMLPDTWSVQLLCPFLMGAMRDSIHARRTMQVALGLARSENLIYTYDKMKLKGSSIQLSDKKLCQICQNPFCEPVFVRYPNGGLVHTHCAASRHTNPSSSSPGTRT
inactive: erlotinib 0.015 | [1] 0.057 | [2] -0.016 | [3] -0.002 | [4] -0.018 | [5] -0.02 | [6] -0.056 | [7] 0.023 | [8] 0.006 | IRAK-1-4 Inhibitor I -0.026

UBR5 (UniProt O95071)
inactive: erlotinib 0.005 | [1] -0.029 | [2] -0.024 | [3] -0.002 | [4] -0.012 | [5] -0.013 | [6] -0.033 | [7] -0.001 | [8] 0.007 | IRAK-1-4 Inhibitor I 0.001

TUBB1 (UniProt Q9H4B7)
Chain of UniProt Q9H4B7 (Q9H4B7 whole entry, looked up): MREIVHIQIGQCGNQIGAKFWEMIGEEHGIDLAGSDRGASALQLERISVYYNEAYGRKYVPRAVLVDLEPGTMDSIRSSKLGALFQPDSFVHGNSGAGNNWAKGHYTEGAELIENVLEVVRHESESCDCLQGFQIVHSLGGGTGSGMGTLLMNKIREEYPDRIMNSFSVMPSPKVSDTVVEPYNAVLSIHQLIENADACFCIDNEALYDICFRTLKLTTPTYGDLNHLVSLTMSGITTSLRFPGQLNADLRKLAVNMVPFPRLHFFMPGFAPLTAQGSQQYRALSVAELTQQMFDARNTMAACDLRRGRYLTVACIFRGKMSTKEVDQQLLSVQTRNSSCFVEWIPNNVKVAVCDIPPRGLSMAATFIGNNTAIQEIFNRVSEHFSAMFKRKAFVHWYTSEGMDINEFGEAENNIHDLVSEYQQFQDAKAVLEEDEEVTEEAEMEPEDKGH
inactive: erlotinib 0.011 | [1] 0.091 | [2] 0.005 | [3] 0.01 | [4] 0.022 | [5] -0.011 | [6] 0.014 | [7] 0.015 | [8] 0.027 | IRAK-1-4 Inhibitor I 0.019

TBC1D2B (UniProt Q9UPU7)
inactive: erlotinib -0.005 | [1] -0.028 | [2] 0.098 | [3] 0.03 | [4] -0.053 | [5] 0.042 | [6] -0.111 | [7] -0.031 | [8] -0.024 | IRAK-1-4 Inhibitor I -0.075

THADA (UniProt Q6YHU6)
inactive: erlotinib 0.059 | [1] -0.003 | [2] 0 | [3] 0.004 | [4] -0.011 | [5] -0.004 | [6] -0.017 | [7] -0.024 | [8] 0.017 | IRAK-1-4 Inhibitor I -0.017

TPM3 (UniProt P06753)
inactive: erlotinib -0.022 | [1] 0.027 | [2] -0.026 | [3] -0.042 | [4] -0.012 | [5] 0.014 | [6] 0.068 | [7] 0.035 | [8] -0.021 | IRAK-1-4 Inhibitor I -0.019

UBE3B (UniProt Q7Z3V4)
inactive: erlotinib -0.14 | [1] -0.218 | [2] -0.3 | [3] 0.056 | [4] 0.142 | [5] 0.011 | [6] -0.022 | [7] -0.04 | [8] -0.12 | IRAK-1-4 Inhibitor I 0.019

UBE2L6 (UniProt O14933)
inactive: erlotinib 0.062 | [1] -0.03 | [2] 0.007 | [3] -0.003 | [4] -0.065 | [5] -0.001 | [6] 0.023 | [7] -0.014 | [8] 0.144 | IRAK-1-4 Inhibitor I 0.047

TRIM56 (UniProt Q9BRZ2)
Chain of UniProt Q9BRZ2 (Q9BRZ2 whole entry, looked up): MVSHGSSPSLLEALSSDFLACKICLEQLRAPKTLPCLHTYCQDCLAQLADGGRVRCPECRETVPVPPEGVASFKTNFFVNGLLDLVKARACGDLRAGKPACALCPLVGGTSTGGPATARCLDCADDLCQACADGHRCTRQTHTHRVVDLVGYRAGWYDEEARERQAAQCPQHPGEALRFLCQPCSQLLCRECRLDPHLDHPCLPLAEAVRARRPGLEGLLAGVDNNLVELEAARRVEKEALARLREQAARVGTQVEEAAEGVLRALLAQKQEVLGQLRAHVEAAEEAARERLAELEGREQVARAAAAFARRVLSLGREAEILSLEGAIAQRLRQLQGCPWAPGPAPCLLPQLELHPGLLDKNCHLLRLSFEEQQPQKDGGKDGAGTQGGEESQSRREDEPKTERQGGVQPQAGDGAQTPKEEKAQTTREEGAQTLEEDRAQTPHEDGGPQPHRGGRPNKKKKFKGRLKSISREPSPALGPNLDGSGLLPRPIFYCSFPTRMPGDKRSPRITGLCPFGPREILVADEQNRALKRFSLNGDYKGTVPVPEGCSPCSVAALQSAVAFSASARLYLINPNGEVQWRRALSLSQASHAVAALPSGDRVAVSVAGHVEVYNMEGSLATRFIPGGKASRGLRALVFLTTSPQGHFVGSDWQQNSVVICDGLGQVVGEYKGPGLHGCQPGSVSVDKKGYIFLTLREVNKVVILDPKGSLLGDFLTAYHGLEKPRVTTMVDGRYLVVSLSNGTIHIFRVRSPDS
inactive: erlotinib 0.053 | [1] -0.021 | [2] 0.021 | [3] -0.049 | [4] 0.141 | [5] -0.013 | [6] 0.033 | [7] 0.039 | [8] 0.003 | IRAK-1-4 Inhibitor I 0.062

UBE4A isoform 2 (UniProt Q14139)
inactive: erlotinib 0.031 | [1] 0.091 | [2] 0.023 | [3] 0.013 | [4] -0.023 | [5] -0.021 | [6] -0.082 | [7] -0.028 | [8] 0.035 | IRAK-1-4 Inhibitor I 0.004

UBR3 isoform 4 (UniProt Q6ZT12)
inactive: erlotinib 0.016 | [1] 0.044 | [2] 0.016 | [3] 0.027 | [4] 0.005 | [5] 0.005 | [6] -0.07 | [7] -0.063 | [8] 0.032 | IRAK-1-4 Inhibitor I -0.007

TTL (UniProt Q8NG68)
inactive: erlotinib 0.056 | [1] 0.01 | [2] 0 | [3] 0.019 | [4] -0.001 | [5] -0.027 | [6] 0.097 | [7] 0.006 | [8] -0.074 | IRAK-1-4 Inhibitor I 0.019

TRMT2A (UniProt Q8IZ69)
inactive: erlotinib -0.042 | [1] -0.015 | [2] -0.007 | [3] 0.012 | [4] -0.012 | [5] -0.012 | [6] -0.004 | [7] -0.005 | [8] 0.002 | IRAK-1-4 Inhibitor I -0.007
